Bioassay records: PubChem, National Center for Advancing Translational Sciences (NCATS)
Compounds with a hit are over-represented: about 7.4% of the library has one in this group of screens.
ELG1 genotoxic: inducers of genotoxicity in HEK293T ELG1-luciferase cells; AID 504466; hit rate 1.3% among 330,000; HEK293T ELG1-luciferase reporter, luminescence, 16 h; Potency, µM (titrated, usually from 46 µM), without a hit: top-dose activity change, positive = activation, actives largely listed as activators; note: % of control where 0% means no effect; nearly all actives have a fitted effect of over 60% in size
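Quantitative HTS format in 1536-well plates. HEK293T ELG1-luciferase reporter cells receive test compound and are incubated 16 hr at 37 °C, 5% CO2; ONE-Glo added, 30 min room temperature, then luminescence read.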
FLuc counter: counter-screen for miR-21 project: firefly luciferase inhibitors or activators; P08659; purified FLuc, Km substrates, luminescence inhibition; Potency, µM (series often up to 57.5 µM), inactives show at the top dose activity change, negative = inhibition, most hits filed as inhibitors; hit rate 6.9% among 360,000; AID 588342;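 note: plate controls were vehicle for no effect and reference inhibitor for full effect; nearly all actives have a fitted effect of over 55% in size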
Target sequence (P08659 whole entry, looked up): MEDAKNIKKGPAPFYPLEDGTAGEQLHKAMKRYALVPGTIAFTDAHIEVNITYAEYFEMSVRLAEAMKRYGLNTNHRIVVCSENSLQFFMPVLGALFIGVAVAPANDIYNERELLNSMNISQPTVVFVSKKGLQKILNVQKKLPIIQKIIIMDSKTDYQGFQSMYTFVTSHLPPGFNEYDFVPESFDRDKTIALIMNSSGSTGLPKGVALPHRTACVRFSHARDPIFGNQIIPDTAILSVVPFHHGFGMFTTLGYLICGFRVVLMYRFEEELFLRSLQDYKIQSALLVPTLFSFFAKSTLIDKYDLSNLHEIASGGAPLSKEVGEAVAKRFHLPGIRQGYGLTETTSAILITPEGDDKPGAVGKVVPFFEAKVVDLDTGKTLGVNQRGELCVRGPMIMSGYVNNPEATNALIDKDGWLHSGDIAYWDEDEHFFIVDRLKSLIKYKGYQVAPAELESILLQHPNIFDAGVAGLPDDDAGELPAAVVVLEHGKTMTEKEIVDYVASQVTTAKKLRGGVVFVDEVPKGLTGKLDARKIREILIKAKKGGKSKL
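Purified P. pyralis luciferase (10nM final) with 10uM D-luciferin and 10uM ATP (Km levels) in 50mM Tris acetate pH 7.5, 10mM Mg acetate, 0.01% Tween-20, 0.05% BSA; qHTS 6-point titration, ~60 µM downward; luminescence read.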
NPC1 prom act: activators of NPC1 promoter; Huh7 NPC1 promoter luciferase reporter, 24 h; Potency, µM (highest dose often 9.22 µM), inactives show top-dose activation, hits mostly activators; hit rate 2.4% among 320,000; AID 485313; note: % of control where 0% means no effect; nearly all actives have a fitted effect of over 60% in size
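Quantitative HTS used a cell-based reporter: Huh7 cells stably bearing the NPC1 promoter upstream of luciferase were treated with compounds for 24 h, and promoter activation was read as luminescence.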
SMN2 splice enh: enhancers of SMN2 splice variant expression; hit rate 2.8% among 210,000; Potency, µM (series often up to 46.1 µM), for the others: at the highest dose activity change, positive = activation, hits mostly activators; HEK293 SMN2-luciferase splicing reporter, luminescence, 30-36 h; note: % of control where 0% means no effect; nearly all actives have a fitted effect of over 55% in size
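HEK293 cells carry an SMN2 […]–luciferase reporter in which exon 7 inclusion puts luciferase in frame. Cells were plated 10-12 h before compound addition, then incubated 30-36 h at 37C. ONE-Glo luminescence was read; sodium butyrate at 4.5 mM final served as control.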
Rab9 promoter act: Rab9 promoter activation; Huh7 Rab9 promoter-luciferase reporter, luminescence, 24 h; Potency, µM (highest dose often 9.22 µM), for inactives: at the top dose activation, negative = inhibition, most hits filed as activators; hit rate 2.8% among 320,000; AID 485297; note: % of control where 0% means no effect; nearly all actives have a fitted effect of over 60% in size
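Huh7 cells stably carrying a Rab9 promoter-luciferase reporter, 1500 cells per well in OP-MEM I with 10% FBS, treated with compound 24 hours at 37C. Luciferase activity read by luminescence after 10 minutes with Amplite reagent.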
* marks the source's active call; other numbers are inactive results; ? = inconclusive; . = not tested or not shown. Calls come from the whole dose curve; as a rule, active = well fitted curve in the direction sought with a large enough effect; inconclusive = small, poorly fitted or top-dose-only effect, or another doubt; inactive = no such curve, though single readings can be large; an effect the other way counts as inactive or inconclusive. Potency is the fitted concentration of half-maximal effect.

SMILES	ELG1 genotoxic	FLuc counter	NPC1 prom act	SMN2 splice enh	Rab9 promoter act
CCN(CCCNC(=O)c1nn(-c2ccc(OC)cc2)c(=O)c2c1c1ccccc1n2C)c1ccccc1	.	1%	.	3%	.
Cc1sc2ncnc(N=Nc3c(O)[nH]c4ccccc34)c2c1C	3%	0.85µM*	16%	-13%	?
Cc1cccc2c(C(=O)N3CCN(c4ccccn4)CC3)cc(-c3cccc(Br)c3)nc12	-19%	-8%	-4%	.	-6%
Brc1ccccc1OCCOc1cccc2cccnc12	11%	12µM*	-3%	?	-3%
CCC(C)Oc1ccc(C(=O)Nc2ccc(CN3CCOCC3)cc2)cc1 (configuration not stated)	-2%	15µM*	-5%	.	-10%
O=C(Nc1nc2ccccc2[nH]1)c1ccccc1F	?	0.19µM*	?	.	-22%
COc1ccc(-c2nc3n(c2C)Cc2ccccc2-3)cc1	13µM*	2.4µM*	2.5µM*	.	?
COc1ccc(S(=O)(=O)n2nc(C)c(S(=O)(=O)N3CCCCC3)c2C)cc1	.	-2%	.	.	.
CSc1n[nH]c(NCc2ccc(C)cc2)n1	?	24µM*	29%	16µM*	?
Brc1ccccc1/C=N/Nc1ccc2ccccc2n1	?	2.1µM*	3.5µM*	7.9µM*	4.5µM*
COc1ccc(-c2csc(=NCCO)n2-c2ccccc2)cc1	13%	19µM*	18%	.	9%
CCOC(=O)N1CCN(C(=O)CNC(=O)c2nn(-c3ccc(OC)cc3)c(=O)c3ccccc23)CC1	0%	3.8µM*	6%	25%	?
CC(C)(C)c1csc(NC(=O)c2c(F)c(F)c(F)c(F)c2F)n1	6%	0%	1%	.	11%
CCOc1ccc(OCC(=O)Nc2nccs2)cc1	0.92µM*	0.95µM*	0.5µM*	5µM*	?
Cc1ccc(-c2nc(NC(=O)CSc3nnc(C)s3)ns2)cc1	3%	19µM*	8%	6%	-7%
CC(C)(C)c1ccc(C(=O)Nc2ccc(-c3nc4cc(Cl)ccc4o3)cc2)cc1	.	-1%	.	-12%	.
CCCCN(CC)CCCNC(=O)c1sc2nc(C)cc(C)c2c1-n1cccc1	.	0%	.	.	.
CC(=O)Nc1ccc(NC(=O)COC(=O)/C=C/c2ccc3c(c2)OCO3)cc1	1%	-2%	-3%	.	1%
COc1ccc(NC(=O)Cn2c(SCc3ccc(F)cc3)nc3cccnc32)cc1OC	.	2.7µM*	.	.	.
O=C1C(Cl)=C(NC2CCc3ccccc32)C(=O)c2ncccc21 (configuration not stated)	.	.	.	-104%	.
COc1ccc(-c2nnc(SC(C)C(=O)Nc3cccc(Cl)c3)o2)cc1 (configuration not stated)	21µM*	-18%	?	16µM*	4µM*
CCn1cc(S(=O)(=O)c2cccc(C)c2)c(=O)c2cc(F)c(N3CCCCC3C)cc21 (configuration not stated)	.	2%	.	.	.
O=C(COC(=O)c1ccc(F)c(S(=O)(=O)N2CCOCC2)c1)c1ccccc1	5%	.	.	.	.
CCn1nnc2cc(C(=O)Nc3cc(C)ccc3C)ccc21	.	7%	.	.	.
CCOc1ccc(/C=C2\CCC(C3CCCC3)C2=O)cc1OC (configuration not stated)	12%	?	19%	.	10%
SMILES	ELG1 genotoxic	FLuc counter	NPC1 prom act	SMN2 splice enh	Rab9 promoter act
O=C(CCCN1C(=O)S/C(=C\C=C\c2ccccc2)C1=O)Nc1ccc(C(=O)O)cc1	22%	21µM*	?	.	?
CC(C)CC(=O)/C=C/n1c(=S)oc2ccccc21	-16%	0.95µM*	-32%	-68%	-46%
CSc1nn(CC(=O)Nc2cc(C)ccc2C)c(N)c1S(=O)(=O)c1ccccc1	.	-8%	.	.	.
CC(C)c1ccc(Nc2nnc(SCC(=O)Nc3ncc(S(=O)(=O)c4ccc([N+](=O)[O-])cc4)s3)s2)cc1	?	0.85µM*	2.8µM*	22µM*	1.4µM*
O=C(O[C@@H]1Cc2c(O)cc(O)cc2OC1c1ccc(O)c(O)c1)c1cc(O)c(O)c(O)c1 (some centres not stated)	.	.	.	3%	.
CC(=O)c1cccc(Nc2nn(-c3ccc(OC(F)(F)F)cc3)nc2C(C)=O)c1	.	6µM*	.	-9%	.
COc1cc(SC)ccc1C(=O)Nc1cccc(C2OCCCO2)c1	3%	17µM*	3.5µM*	.	1.4µM*
c1ccc2[nH]c(CSc3nccs3)nc2c1	9%	?	14%	?	14%
Cc1cc(C)c2c(n1)sc1c(=O)n(-c3ccccc3C(F)(F)F)nnc12	.	-6%	.	3%	.
O=Cc1ccc(C(=O)OCC(=O)Nc2ccc(F)cc2F)cc1	-1%	-1%	-5%	.	-7%
CCN(Cc1ccccc1)S(=O)(=O)c1cc(C(=O)Nc2cc(Cl)cc(Cl)c2)ccc1F	.	0%	.	.	.
Cc1ccc2oc(C(=O)N(Cc3sccc3C)C3CCS(=O)(=O)C3)c(C)c2c1 (configuration not stated)	.	-13%	.	-17%	.
COc1cccc(CNC(=O)CCn2c(=O)c3cccn3c3cccnc32)c1OC	.	6%	.	.	.
CCOc1ccc2oc(C(=O)NCC3CCCO3)c(C)c2c1 (configuration not stated)	?	15µM*	?	.	2.8µM*
COc1ccc(CNC(=O)Cc2ccc(NC(=O)N3CCSc4ncccc43)cc2)cc1OC	.	-8%	.	.	.
O=C1/C(=C/c2ccccc2[N+](=O)[O-])COc2ccccc21	-21%	17µM*	-23%	-86%	-15%
COc1ccc(-c2cc3ccc(OC(C)C(=O)O)cc3oc2=O)cc1 (configuration not stated)	?	27µM*	22%	.	27%
COc1cccc(/C=N\NC(=O)c2ccc(C)nc2)c1	11%	19µM*	23%	.	13%
CCN(CC)S(=O)(=O)c1ccc2c(c1)N(CC(=O)Nc1c(C)cccc1C)C(=O)C1CCCN21 (configuration not stated)	.	1%	.	1%	.
COc1cccc(NC(=O)Cn2c(=O)c3cccn3c3ccc(F)cc32)c1	.	2%	.	.	.
O=C(NCCc1ccccc1)c1ccc2c(c1)nc1n2CCOC1	.	5.4µM*	.	.	.
O=C(N/N=C/c1ccc(F)c(F)c1)c1cc2c(s1)-c1ccccc1CC2	8%	1%	0%	11%	-1%
O=C(COc1ccc2c(c1)OCO2)Nc1ccc2c(c1)oc1ccccc12	5%	-2%	9%	.	12%
CC(=O)c1cccc(NC(=O)C(Cc2ccccc2)NS(=O)(=O)c2ccc(Br)s2)c1 (configuration not stated)	.	7%	.	-7%	.
COc1ccc(NC(=O)Nc2ccc(Br)cn2)cc1OC	14%	?	1%	-2%	3%
Cc1nc(NC2CCCCC2)c2nc(-c3ccccc3)n(CCN3CCCC3)c2n1	.	.	.	-10%	.
COc1ccc2c(CNC3CCC(C)CC3)c(C(=O)O)n(Cc3ccccc3)c2c1 (configuration not stated)	.	-5%	.	.	.
COc1ccc(-n2nc(C(=O)NCCc3ccc(OC)c(OC)c3)c3c4ccccc4n(C)c3c2=O)cc1Cl	.	-2%	.	3%	.
CC12CCC(=O)N1C(C(=O)NCCN1C(=O)S/C(=C\c3ccccc3Cl)C1=O)CS2 (configuration not stated)	0%	?	-3%	.	4%
